Sa RN4220 lethal: S. aureus RN4220 growth inhibition | 330,000 compounds, 0.33% hits | OD600, 16 h | inhibition, % (no concentration beside the values); in the data active = inhibition above about 85%
CCHF vOTU inh-1: blocks the CCHF virus ovarian tumor domain protease | CCHFV vOTU protease, Pep-AMC fluorescence | inhibition, % at 11.5 µM | 370,000 compounds, 0.55% hits
DUSP3 inh: inhibitors of human VHR1 phosphatase (DUSP3). P51452. recombinant VHR phosphatase, pNPP absorbance. inhibition, % at 13.3 µM. 290,000 compounds, 0.52% hits. AID 1654; in the data active = inhibition above about 50%
Target sequence (P51452 whole entry, looked up): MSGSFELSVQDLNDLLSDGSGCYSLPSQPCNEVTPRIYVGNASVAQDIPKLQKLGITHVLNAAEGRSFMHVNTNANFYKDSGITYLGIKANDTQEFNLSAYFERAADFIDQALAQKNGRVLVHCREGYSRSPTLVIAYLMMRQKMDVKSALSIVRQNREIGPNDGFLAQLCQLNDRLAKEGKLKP
SSB-PriA inh: K. pneumoniae PriA-SSBct interaction inhibition; inhibition, % at 33 µM; AID 1272365; 430,000 compounds, 0.6% hits; AlphaScreen SSBct-PriA binding, biotinylated peptide; in the data active = inhibition mostly above about 37%, no sharp cut-off; inactive = mostly below about 20%
Sa ugtP lethal: kills S. aureus RN4220 lacking UgtP; S. aureus RN4220 ugtP deletion, OD600 growth, 16 h; growth inhibition, % (test concentration not listed); 330,000 compounds, 0.54% hits; in the data active = growth inhibition above about 68%
CCHF vOTU inh-2: confirmation of CCHF virus vOTU protease inhibitors; shares compounds with CCHF vOTU inh-1; Recombinant CCHFV vOTU, Pep-AMC fluorescence; inhibition, % at 11.5 µM; 1,900 compounds, 17% hits
Of the large screens only hits and unclear results are named; the others gave an inactive call (follow-up assays come after a bar, where shown). This is a sample that favours compounds with a hit; in the whole collection about 1.5% have one here. Cut-off read from the data, not from the text of the source, unless noted: active = inhibition above about 30%; inactive = the rest.

O=c1c2cccnc2[nH]c(=S)n1CCC1=CCCCC1	none
COc1cc(N)c2ncccc2c1Cl	CCHF vOTU inh-1 97 (no result: DUSP3 inh) | CCHF vOTU inh-2 inactive
Cc1ccc(NC(=O)CSc2nccc(N3CCCC3)n2)cc1Cl	none (no result: Sa RN4220 lethal, CCHF vOTU inh-1, DUSP3 inh, Sa ugtP lethal)
CCCC[C@@H]1C=C(C(=O)O)[C@H](c2ccc(Cl)c(Cl)c2)N1S(=O)(=O)c1ccc(C)cc1	CCHF vOTU inh-1 32 (no result: DUSP3 inh) | CCHF vOTU inh-2 inactive
CCCCC1C2=C(CC(C)(C)CC2=O)OC2=C1C(=O)CC(C)(C)C2	CCHF vOTU inh-1 29.5 | CCHF vOTU inh-2 inactive
O=C1C2C3C=CC(c4ccccc4)(C2C(=O)N1c1cccc(Cl)c1)C1C(=O)N(c2cccc(Cl)c2)C(=O)C31 (stereo not given)	CCHF vOTU inh-1 38.1 | CCHF vOTU inh-2 inactive
CCc1ccc([C@H]2C(C(=O)O)=C[C@@H](CC3CCCC3)N2S(=O)(=O)c2ccc(C)cc2)cc1	CCHF vOTU inh-1 47 (no result: DUSP3 inh) | CCHF vOTU inh-2 inactive
COc1ccc(S[C@@H](CCN2CC[C@H](NC(=O)OCc3ccccc3)CCC2=O)c2ccccc2)cc1	CCHF vOTU inh-1 36.2 (no result: Sa RN4220 lethal, DUSP3 inh, Sa ugtP lethal) | CCHF vOTU inh-2 inactive
CCCCC[C@@H]1C=C(C(=O)O)[C@H](c2ccc(Cl)cc2)N1S(=O)(=O)c1ccc(C)cc1	CCHF vOTU inh-1 32 (no result: Sa RN4220 lethal, DUSP3 inh, Sa ugtP lethal) | CCHF vOTU inh-2 inactive
CC(=O)NS(=O)(=O)c1ccc(Nc2ccc([N+](=O)[O-])c3nonc23)cc1	CCHF vOTU inh-1 29.5 | CCHF vOTU inh-2 inactive
Cc1ccc(S[C@@H](Cc2ccccc2)C(=O)O)cc1	none (no result: Sa RN4220 lethal, CCHF vOTU inh-1, DUSP3 inh, Sa ugtP lethal)
Fc1ccc(COc2ccc(Br)cc2CNCc2ccncc2)cc1	none
COc1ccccc1Nc1nnc(C)c(=O)[nH]1	none
Cc1[nH]cnc1CN1CCc2c(c3ccccc3n2C)C1=O	CCHF vOTU inh-1 71.9 (no result: DUSP3 inh) | CCHF vOTU inh-2 inactive
CCc1nn(CCCC(=O)NCc2ccccc2Br)c(=O)c2cc3occc3n12	CCHF vOTU inh-1 47.3 | CCHF vOTU inh-2 inactive
COc1cccc(Cn2c(SCc3nc(-c4ccc(Cl)cc4)no3)nc3ccsc3c2=O)c1	none (no result: Sa RN4220 lethal, CCHF vOTU inh-1, DUSP3 inh, Sa ugtP lethal)
CCCCN([C@H]1CCS(=O)(=O)C1)S(=O)(=O)c1ccc(F)cc1	none (no result: Sa RN4220 lethal, CCHF vOTU inh-1, DUSP3 inh, Sa ugtP lethal)
O=c1cc(-c2ccc(O)c(O)c2)oc2c1ccc1ccccc12	CCHF vOTU inh-1 34 (no result: DUSP3 inh) | CCHF vOTU inh-2 inactive
CC(=O)c1ccc(NC2=C(N3CCOCC3)C(=O)c3ccccc3C2=O)cc1	CCHF vOTU inh-1 93 | CCHF vOTU inh-2 67
Cc1ccc(C(=O)NC(CCc2ccccc2)C(=O)O)cc1 (stereo not given)	none (no result: DUSP3 inh)
Cc1cc(C(F)(F)F)n(-c2nc(C(=O)NN)cs2)n1	none
COCCn1c(SCC(=O)Nc2cccnc2Cl)nc2ccccc2c1=O	CCHF vOTU inh-1 31 (no result: DUSP3 inh) | CCHF vOTU inh-2 inactive
O=C(c1ccc(Cl)s1)N(CCn1cccn1)c1nc2ccccc2s1	none (no result: Sa RN4220 lethal, CCHF vOTU inh-1, DUSP3 inh, Sa ugtP lethal)
CC1=NN(c2ccc(C)cc2C)C(=O)C1C(c1ccccc1O)C1C(=O)N(c2ccc(C)cc2C)N=C1C (stereo not given)	CCHF vOTU inh-1 43.7 | CCHF vOTU inh-2 inactive
O=S(=O)(Nc1cccc2ccccc12)c1cccs1	none
O=S(=O)(Nc1ccc(O)c2ccccc12)c1cccs1	CCHF vOTU inh-1 107.7 | CCHF vOTU inh-2 inactive
CN1CCc2nc(SCC(=O)Nc3cccc(F)c3)c(C#N)c(-c3cccs3)c2C1	none
CCOc1ccc(-c2noc(-c3sccc3S(=O)(=O)N(C)c3ccc4c(c3)OCO4)n2)cc1	none (no result: Sa RN4220 lethal, CCHF vOTU inh-1, DUSP3 inh, Sa ugtP lethal)
CCOC(=O)c1csc(-n2nc(C)cc2C(F)(F)F)n1	CCHF vOTU inh-1 31 | CCHF vOTU inh-2 inactive
CCOc1ncccc1C(=O)Nc1cc(S(=O)(=O)N2CCOCC2)ccc1OCC(F)(F)F	CCHF vOTU inh-1 55.2 (no result: DUSP3 inh) | CCHF vOTU inh-2 inactive
CCOC(=O)Cn1c(=NC(=O)c2ccn(C)n2)sc2cc(S(C)(=O)=O)ccc21	none (no result: Sa RN4220 lethal, CCHF vOTU inh-1, DUSP3 inh, Sa ugtP lethal)
COc1ccc(C(=O)N(Cc2ccco2)Cc2cccs2)c(O)c1	CCHF vOTU inh-1 34.4 | CCHF vOTU inh-2 inactive
O=C(N[C@@H]1CCC(=O)N(CC[C@H](Sc2ccc(Br)cc2)c2ccccc2)CC1)OCc1ccccc1	none (no result: Sa RN4220 lethal, DUSP3 inh, Sa ugtP lethal)
CN1CCc2nc(SCC(=O)Nc3ccc(OC(F)(F)F)cc3)c(C#N)c(-c3cccs3)c2C1	CCHF vOTU inh-1 35.3 | CCHF vOTU inh-2 inactive
CCCCCn1c2c(c(=N)c3ccccc31)CCC2	none
